In PubChem BioAssay (Tox21):
Inconclusive results are not listed. Entries that show only a call come without a potency. Values without a mark were called inactive. Activity calls are given as the source filed them. Calls follow the shape of the dose curve; as a rule, active = well fitted cell-killing curve with a large enough effect in the repeat runs; inconclusive = weak or mixed curves, or effect the other way; inactive = no such curve, though single readings can be large or run the other way.

Experiment: qHTS assay to identify aromatase inhibitors - cell viability counter screen (AID 743084);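 also: cells stimulated with testosterone during compound exposure; nearly all actives have a fitted effect of over 55% in size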
Conditions: MCF-7 aro ERE viability, CellTiter-Fluor, 24 h; series mostly up to 70.3 µM

Q: With `COC(=O)[C@@H](N)CCCN/C(N)=N/[N+](=O)[O-]` as the compound, how does the Potency read?
A: The Potency was “inactive”.

Q: For `CCNc1nc(Cl)nc(NC(C)(C)C)n1`, which Potency is on record?
A: Its Potency is “inactive”.

Q: Which Potency does the source give for `CC(C)[N+](C)(CCC(C(N)=O)(c1ccccc1)c1ccccc1)C(C)C` here?
A: The Potency was “inactive”.

Q: Which Potency does the source give for `CCOC(=O)N(C)N=O` here?
A: Its Potency is “inactive”.

Q: With `c1cncc([C@@H]2CCCCN2)c1` as the compound, how does the Potency read?
A: The Potency was “inactive”.

Q: Which Potency does the source give for `CCOC(=O)CCl` here?
A: Its Potency is “inactive”.

Q: For `NCCOS(=O)(=O)O`, which Potency is on record?
A: The Potency was “inactive”.

Q: For `Cc1ccc(-c2nc3ccc(C)cn3c2CC(=O)N(C)C)cc1`, which Potency is on record?
A: The Potency was “inactive”.

Q: Which Potency does the source give for `Cc1ccc2cc(C)ccc2c1` here?
A: The Potency was “inactive”.

Q: Which Potency does the source give for `C[C@H](N)C(=O)c1ccccc1` here?
A: Its Potency is “inactive”.

Q: With `C=CCN1CC[C@]23CCCC[C@H]2[C@H]1Cc1ccc(O)cc13` as the compound, how does the Potency read?
A: Its Potency is “inactive”.

Q: Which Potency does the source give for `N#CC(Br)(Br)C(N)=O` here?
A: The Potency was “inactive”.

Q: With `COc1cccc(C=O)c1` as the compound, how does the Potency read?
A: Its Potency is “inactive”.

Q: With `C#CC(C)(C)O` as the compound, how does the Potency read?
A: Its Potency is “inactive”.

Q: With `CCN[C@H](C)Cc1cccc(C(F)(F)F)c1` as the compound, how does the Potency read?
A: Its Potency is “inactive”.

Q: Which Potency does the source give for `CCOc1cc(OP(=S)(OC)OC)nc(CC)n1` here?
A: The Potency was “inactive”.

Q: Which activity change, negative = cytotoxicity does the source give for `Brc1c(Br)c(Br)c(Br)c(Br)c1Br` here?
A: The activity change, negative = cytotoxicity was -1.05% [at 8.47 µM].

Q: Which Potency does the source give for `CCN(CCO)CCn1c(Cc2ccccc2)nc2c1c(=O)n(C)c(=O)n2C` here?
A: Its Potency is “inactive”.

Q: Which Potency does the source give for `Cc1cc(OC(=O)N(C)C)nn1C(=O)N(C)C` here?
A: The Potency was “inactive”.

Q: With `O=C(Cl)OCc1ccccc1` as the compound, how does the Potency read?
A: Its Potency is “inactive”.

Q: With `ClC1=C(Cl)C2(Cl)C(CBr)CC1(Cl)C2(Cl)Cl` (stereo unspecified) as the compound, how does the Potency read?
A: The Potency was “inactive”.

Q: Which Potency does the source give for `CN(C)CCN(C)C` here?
A: Its Potency is “inactive”.

Q: For `O=C(CCl)NCO`, which Potency is on record?
A: Its Potency is “inactive”.

Q: For `CCCOC(=O)Cc1ccc(OCC(=O)N(CC)CC)c(OC)c1`, which Potency is on record?
A: Its Potency is “inactive”.

Q: With `CC[C@H](O)C(C[C@H](C)N(C)C)(c1ccccc1)c1ccccc1` as the compound, how does the Potency read?
A: The Potency was “inactive”.

Q: With `O=CCCl` as the compound, how does the Potency read?
A: Its Potency is “inactive”.
